Assay outcomes deposited in PubChem BioAssay by Center for Chemical Genomics, University of Michigan.
CDC25B-CDK2 inh: human CDC25B-CDK2/CyclinA binding inhibition. P30305+P24941. HTRF CDC25B-CDK2/CyclinA binding, anti-His/anti-Flag; stronger effect = higher value. z-score (concentration not given with the values). actives 0.72% (n = 94,000); in the data active = z-score above about 3.2
TAR Tat displ: HIV-1 TAR-Tat binding disruption; z-score (no concentration beside the values); actives 0.6% (n = 100,000); AID 1259389; HIV-1 TAR RNA, Tat peptide displacement FRET; stronger effect = higher value; active = z-score of 3 or more in at least 2 runs
The depositor's hits bear a star. Hits are enriched below; roughly 0.9% of the tested compounds scored in any of these assays.

Screening Cc1ccccc1/C=C/c1nn2c(-c3ccoc3C)nnc2s1 returned CDC25B-CDK2 inh -1.2 and TAR Tat displ 0.29.
Screening O=[N+]([O-])c1cccnc1NCc1ccc(F)cc1 returned CDC25B-CDK2 inh -1.7 and TAR Tat displ 0.51.
O=C(Nc1ccc(Br)cc1)c1csnn1 was read as CDC25B-CDK2 inh -0.64 and TAR Tat displ -0.95.
Cc1sc(-c2c[nH]c3ccccc23)nc1-c1c[nH]c2ccccc12 was read as CDC25B-CDK2 inh 18*.
`Cc1cc(C)c(S(=O)(=O)Nc2cc3c(cc2C)n(C)c(=O)n3C)c(C)c1` gave TAR Tat displ 0.42.
For CCOC(=O)N1CCC(NC(=O)CCS(=O)(=O)c2ccc3c(c2)NC(=O)CO3)CC1 the results were TAR Tat displ -0.41.
`COc1ccc(-c2nc(=S)c3c([nH]2)Oc2ccccc2C3)cc1O` gave CDC25B-CDK2 inh 10* and TAR Tat displ 1.3.
Screening O=C(NC1CCSC1=O)c1ccc(-c2ccccc2)cc1 (centres undefined) returned CDC25B-CDK2 inh -3.2 and TAR Tat displ 2.
`CCC(C)C1NC(=S)N(Cc2ccccc2)C1=O` (centres undefined) gave CDC25B-CDK2 inh -1.1.
Screening COc1cc(NC(=O)C(C)CS(=O)(=O)c2ccc3c(c2)NC(=O)C(C)S3)cc(OC)c1 (centres undefined) returned TAR Tat displ 15*.
Screening COC(=O)c1ccc(Nc2nncc(=O)[nH]2)cc1 returned CDC25B-CDK2 inh 6.3* and TAR Tat displ 0.52.
Screening Cn1c(=O)n(C/C=C/c2ccccc2)c(=O)c2c1nc1n2CCN1c1ccc(F)cc1 returned TAR Tat displ 12*.
For CCOC(=O)C1=C(C)OC(N)=C(C#N)C1c1cccnc1 (centres undefined) the results were CDC25B-CDK2 inh -0.42.
`Cc1sc2nc(CNc3ccc(F)cc3)[nH]c(=O)c2c1C` gave CDC25B-CDK2 inh -0.83 and TAR Tat displ -4.8.
`O=C(O)c1cc(O)c2c(c1)C(=O)c1cc(O)cc(O)c1C2=O` gave TAR Tat displ 9.5*.
O=C(NN1CCOCC1)c1csc(Cc2c(Cl)cccc2Cl)n1 was read as CDC25B-CDK2 inh -1.4.
For C=CC1=C(C(=O)O)N2C(=O)[C@@H](NC(=O)/C(=N\O)c3csc(N)n3)[C@H]2SC1 (stereo in doubt) the results were TAR Tat displ -0.39.
CC(C)(CO)NCc1cc(Br)ccc1OCc1ccccc1 was read as CDC25B-CDK2 inh 0.31 and TAR Tat displ -0.65.
For Cc1ccccc1OCc1nc(-c2ccc(Cl)cc2)no1 the results were CDC25B-CDK2 inh -3.2.
`CC(C)CCNC(=O)C1(C)Cn2c(ccc2-c2ccco2)C(=O)N1Cc1ccco1` (centres undefined) gave TAR Tat displ -5.9.
Screening COc1ccc(OC)c(NC(=O)c2cc3c(s2)-c2ccsc2CC3)c1 returned TAR Tat displ -1.6.
CC(C(=O)NCc1ccco1)n1sc2ccccc2c1=O (centres undefined) was read as CDC25B-CDK2 inh -1.8 and TAR Tat displ 3.6*.
`O=S(=O)(O)c1ccc2[nH]c(=S)sc2c1` gave CDC25B-CDK2 inh -0.66.
Screening CCOC(=O)C1CCCN(c2cc(NCC(C)C)c3c4c(onc24)-c2ccccc2C3=O)C1 (centres undefined) returned CDC25B-CDK2 inh -1.2 and TAR Tat displ 0.8.
CC(=O)Nc1nc(C)c(-c2csc(NCc3ccccc3)n2)s1 was read as CDC25B-CDK2 inh 6.8*.
Screening COc1ccccc1N1CSC2=C(C#N)C(c3ccc(Br)cc3)CC(=O)N2C1 (centres undefined) returned CDC25B-CDK2 inh 1.5 and TAR Tat displ -4.8.
`Brc1ccc(C(c2c[nH]c3ccccc23)c2c[nH]c3ccccc23)s1` gave CDC25B-CDK2 inh 16*.
Screening O=c1[nH]cc(C(F)(F)F)cc1Cl returned CDC25B-CDK2 inh -2.6.
Screening CCc1nnc2sc(COc3ccc(Br)cc3)nn12 returned CDC25B-CDK2 inh -0.8 and TAR Tat displ 1.9.
Cc1ccc2c(c1)S/C(=C\c1sc3ccccc3[n+]1C)N2CCO was read as CDC25B-CDK2 inh 2.4 and TAR Tat displ 7.9*.
`COc1ccc(OC)c(NS(=O)(=O)c2cc(-c3csc(C)n3)ccc2C)c1` gave TAR Tat displ 1.9.
For CC(C)CCNC(=O)c1ccc2c(=O)[nH]c3c(C(=O)NC4CCCC4)sc(=S)n3c2c1 the results were TAR Tat displ 8*.
`CN(C(=O)Cn1ncc2c1-c1ccccc1OC2)c1ccccc1F` gave CDC25B-CDK2 inh -0.6 and TAR Tat displ -0.03.
`CC1CCCN(c2cc(NCCO)c3c4c(onc24)-c2ccccc2C3=O)C1` (centres undefined) gave CDC25B-CDK2 inh -0.36 and TAR Tat displ 2.7.
CCn1ccc2cc(S(=O)(=O)N3CCCC(C(=O)NCCSCc4ccco4)C3)ccc21 (centres undefined) was read as TAR Tat displ 0.6.
Screening O=C(O)CNc1cc(N2CCCCC2)c2noc3c2c1C(=O)c1ccccc1-3 returned CDC25B-CDK2 inh 4.4* and TAR Tat displ -6.
For CCSc1ncc2c(=O)n(CC(=O)NC3CCCC3)cnc2n1 the results were TAR Tat displ 0.72.
Screening CC(C)(O)CC[C@@H](O)[C@@](C)(O)[C@H]1CC[C@@]2(O)C3=CC(=O)[C@@H]4C[C@@H](O)[C@@H](O)C[C@]4(C)[C@H]3CC[C@]12C returned TAR Tat displ -0.25.
`CCn1c2ccccc2c2cc(CN3CCN(Cc4cccc(OC)c4)CC3)ccc21` gave CDC25B-CDK2 inh 6.7*.
For CC(C)Cn1cc(NC(=O)N2CCCCC2C)c2ccccc2c1=O (centres undefined) the results were TAR Tat displ 2.
For COc1ccc(NC(=O)c2sc(=S)n3c2[nH]c(=O)c2sccc23)cc1OC the results were TAR Tat displ 9.2*.
For Cc1ccc(CS(=O)(=O)c2ncc(Cl)c(C(=O)Oc3ccc(C)cc3)n2)cc1 the results were CDC25B-CDK2 inh -1.3 and TAR Tat displ -0.27.
Screening CN(C)S(=O)(=O)c1ccc(C(=O)Nc2sc3c(c2C(N)=O)CCCC3)cc1 returned CDC25B-CDK2 inh -2.3 and TAR Tat displ 3.4.
Screening NNC(=O)c1csc(-c2cccc(-n3cccc3)c2)n1 returned CDC25B-CDK2 inh 17*.
For CC1CCN(c2cc(C(=O)O)c3cc(N)ccc3n2)CC1 the results were TAR Tat displ -6.2.
Screening Cc1sc2c(c1C)CSC(C(=O)Nc1cccc(Cl)c1)=C2 returned TAR Tat displ -5.2.
Screening CCOC(=O)c1sc(=S)n(-c2ccc(F)c(F)c2)c1N returned TAR Tat displ 17*.
`CCc1nn(CC(=O)NC2CCCc3ccccc32)c(=O)c2cc3sc(C)cc3n12` (centres undefined) gave CDC25B-CDK2 inh -3.3 and TAR Tat displ 0.1.
`O=C1CSC(c2cccc(NS(=O)(=O)c3ccc(Cl)cc3)c2)N1` (centres undefined) gave TAR Tat displ -0.4.
For O=C(c1ccc(Br)cc1)C(O)c1c[nH]c2ccccc12 (centres undefined) the results were CDC25B-CDK2 inh 0.22 and TAR Tat displ 1.2.
N[C@@H](Cc1ccc([N+](=O)[O-])cc1)C(=O)O was read as CDC25B-CDK2 inh -1.5.
For CCC1CCCCN1CCCN1C(=O)c2cc3occc3n2CC1(C)C(=O)NC1CCCCC1 (centres undefined) the results were TAR Tat displ 0.9.
